Bioassay records deposited in PubChem by National Center for Advancing Translational Sciences (NCATS).
The list is not random: actives were taken first. Their share in the collection is about 4.6%.
D1 agonist: Allosteric Agonists of the Human D1 Dopamine Receptor: qHTS; D(1A) dopamine receptor (Homo sapiens), P21728; HEK293 T-REx D1 cells, calcium flux, agonist mode; activation, % at 2 µM; 360,000 tested, 1% active; AID 504660, 2011; also: 0% is about no effect
Target sequence (P21728 whole entry, looked up): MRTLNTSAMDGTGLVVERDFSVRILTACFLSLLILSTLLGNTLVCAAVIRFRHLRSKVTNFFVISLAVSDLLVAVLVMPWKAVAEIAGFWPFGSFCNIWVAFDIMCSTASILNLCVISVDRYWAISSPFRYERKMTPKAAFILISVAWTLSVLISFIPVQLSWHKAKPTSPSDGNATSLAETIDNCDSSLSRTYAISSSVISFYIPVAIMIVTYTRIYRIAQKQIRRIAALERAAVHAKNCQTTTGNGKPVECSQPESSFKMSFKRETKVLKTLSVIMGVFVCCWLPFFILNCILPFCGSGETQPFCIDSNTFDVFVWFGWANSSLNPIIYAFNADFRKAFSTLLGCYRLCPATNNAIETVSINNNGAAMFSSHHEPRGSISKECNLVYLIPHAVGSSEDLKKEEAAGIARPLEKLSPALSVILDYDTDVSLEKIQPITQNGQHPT
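Agonism was scored from calcium flux recorded over 180 s (1 read/s) after pintool compound addition, following a 10-cycle baseline. Cells were inducible force-coupled HEK293 TREx D1, plated overnight at 30 C and loaded with no-wash calcium dye.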
D1 potentiator: Potentiators of Human D1 Dopamine Receptor: qHTS | D(1A) dopamine receptor (Homo sapiens), P21728 | HEK293 TREx D1 cells, calcium flux, dopamine EC20 potentiation | potentiation, % at 10 µM | 360,000 tested, 0.036% active | AID 504651, 2011; in the data active = potentiation above about 30%; also: 0% is about no effect
TRHR ag: qHTS for Small Molecule Agonists and Allosteric Enhancers of Human TRH Receptor: Primary Screen for Agonists | Thyrotropin-releasing hormone receptor (Homo sapiens), P34981 | TRHR cells, calcium flux fluo-8, FDSS agonist mode | activation, % at 2 µM | 360,000 tested, 0.18% active | AID 493084, 2011; also: 0% is about no effect
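TRHR-expressing cells loaded with fluo-8 calcium dye; 23 nL library compound pin-transferred, kinetic FDSS fluorescence (Ex 480/Em 530) recorded about 180 s for agonist-induced calcium release, before a 10 nM TRH EC20 addition for potentiator mode.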
D1 antag: Antagonist of Human D 1 Dopamine Receptor: qHTS; D(1A) dopamine receptor (Homo sapiens), P21728; HEK293 TREx D1 cells, calcium flux, dopamine EC80; active compounds read low; activity change, negative = inhibition, % at 10 µM; 360,000 tested, 3.2% active; AID 504652, 2011; in the data active = activity change below about -30%; also: % is scaled to controls: 0 for no effect and ±100 for the full control effect
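After overnight tetracycline induction at 30 C, force-coupled D1 HEK293 cells took up a no-wash calcium dye at room temperature. Compounds were added and monitored 180 s, and the response to EC80 dopamine was then recorded.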
TRHR enhancer: qHTS for Small Molecule Agonists and Allosteric Enhancers of Human TRH Receptor: Primary Screen for Enhancers; Thyrotropin-releasing hormone receptor (Homo sapiens), P34981; TRHR cells, fluo-8 calcium fluorescence, EC20 TRH enhancement; enhancement, % at 2 µM; 360,000 tested, 0.66% active; AID 493056, 2011; in the data active = enhancement above about 30%; also: 0% is about no effect
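Enhancer read-out: after compound pinning and an initial kinetic agonist-mode read, an EC20 of TRH (10 nM final) was injected and fluo-8 calcium signal (Ex 480/Em 530) followed at 1 s/cycle for 100 cycles in TRHR-expressing cells.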
Active calls of the source: *. Rule as the data show it, unless noted: active = activation above about 30%; inactive = the rest.

SMILES	D1 agonist	D1 potentiator	TRHR ag	D1 antag	TRHR enhancer
c1ccc(COc2ccc(OCCCCN3CCCCC3)cc2)cc1	41.5*	-4.5	2.7	-35.2*	10.0
CC(C)(C)OC(=O)n1c2ccsc2c2cnn(Cc3ccccc3F)c(=O)c21	0.2	4.8	-2.8	10.4	-1.7
CCc1ccc(NCc2cc3cc4c(cc3n(CC(=O)Nc3ccc(F)cc3)c2=O)OCCO4)cc1	8.8	-2.4	8.8	-9.3	4.8
O=C(NCc1cccnc1)c1cccc2c1C(=O)N(C1CCCCC1)C2	-1.0	-5.7	-0.3	-57.8*	7.3
COc1ccc(CN2CCCC(CNC(=O)c3ccc(F)cc3)C2)c(C)c1C (configuration not stated)	3.8	0.2	1.2	8.3	5.0
COCCn1c(SCC(=O)c2c(N)n(C3CC3)c(=O)[nH]c2=O)nc2ccccc21	1.5	-4.4	0.0	-41.1*	-2.2
CC1CC(C)CN(C(=O)Cn2c(SCC(=O)N3CCc4ccccc4C3)nc3ccccc32)C1 (configuration not stated)	0.7	6.0	0.1	-65.0*	-14.4
O=C(NC1CC2CCC(C1)N2Cc1ccco1)c1ccccc1 (configuration not stated)	1.5	-25.3	-0.1	-39.7*	7.3
CC(C)(C)CN1CCNC(=O)C1CC(=O)NCCc1ccccc1F (configuration not stated)	3.2	-8.0	1.3	-1.6	31.2*
C[C@@H](NC(=O)[C@@H]1Cc2ccccc2CN1C(=O)OC(C)(C)C)C(=O)NC1CCCC1	0.4	-1.5	-0.8	-40.5*	-4.9
Cc1nccn1CC(=O)O	2.4	12.3	0.3	-9.8	-2.9
COc1ccccc1CNC(=O)c1cccn1-c1nnc(N2CCCC2)s1	1.9	-1.0	-0.4	-4.4	-2.5
COc1ccc(-c2nnn(CC(=O)NC(=O)NC3CCCCC3)n2)cc1OC	-1.0	0.2	-0.3	-17.6	1.1
CCOC(=O)C1CCN(S(=O)(=O)c2ccccc2)CC1	3.2	-6.0	0.5	-10.4	0.1
Cc1ccc(Nc2nc(N)nc(CSc3nccn3C)n2)c(C)c1	-0.6	-2.1	-0.3	-32.9*	0.6
O=C(CCCSc1nnnn1-c1cccc2ccccc12)c1ccc(F)cc1	62.1*	-6.1	-0.2	-46.7*	5.1
Cc1c(/C=N/NC(=O)c2cccs2)c2ccccc2n1Cc1ccccc1Cl	2.0	-9.9	0.1	-99.4*	-5.8
COc1ccc(OC)c(NC(=O)Nc2ccc3c(c2)CCC3)c1	1.0	-6.4	-0.7	-49.5*	-2.6
COc1ccc2c(c1)CC(C(=O)NCCN1CCN(c3ccccc3F)CC1)CO2 (configuration not stated)	1.1	-5.2	0.4	-39.7*	7.9
O=C1/C(=C\c2ccc(O)c(O)c2)SC(=S)N1Cc1ccccc1	77.5*	4.8	-0.9	-4.1	-1.6
CCc1ccc(NC(=O)C(=O)NCC(c2cccnc2)N2CCN(C)CC2)cc1 (configuration not stated)	53.5*	8.9	-0.3	2.1	2.5
COc1ccc(Cl)cc1NC(=O)CSc1nc(NS(=O)(=O)c2ccc(C)cc2)cc(=O)[nH]1	7.1	0.3	1.1	-22.4	11.5
CCN(CC)c1ccc(NC(=O)CN2CCN(c3nc(C)cc(C)n3)CC2)cc1	12.6	-0.1	-0.9	-32.9*	5.5
Cc1ccc(N2C(=O)C3C4C=CC(CNC(=S)Nc5ccc(Cl)cc5)(O4)C3C2=O)cc1 (configuration not stated)	12.6	-9.6	-0.3	-31.4*	-4.5
O=C(CN1CCN(C(=O)C2COc3ccccc3O2)CC1)Nc1ccccc1 (configuration not stated)	2.6	-8.2	1.1	-33.1*	-2.6
SMILES	D1 agonist	D1 potentiator	TRHR ag	D1 antag	TRHR enhancer
CCC(C)(C)NC(=O)C(OC(=O)c1ccco1)c1ccccc1F (configuration not stated)	0.9	-4.5	-0.5	-27.3	6.0
Cc1ccc(-c2ccc(SCC(=O)NC3CCCC3)nn2)cc1	2.9	-3.0	-1.3	-31.3*	-2.8
CC1CC(C)CN(CCCNC(=O)C2CCCN(S(=O)(=O)N3CC(C)CC(C)C3)C2)C1 (configuration not stated)	0.9	-3.4	-0.6	-8.1	5.1
O=C(NCCCN1CCN(c2ccccc2F)CC1)C1CCN(S(=O)(=O)N2CCOCC2)CC1	8.8	-10.3	-0.3	-87.7*	7.7
CC(=O)N1CCc2[nH]c3ccccc3c2C1	-0.7	2.0	1.0	-13.4	-2.7
CN(C)CCN(C(=O)c1ccc2c(c1)OCCO2)c1nc2ccc(Cl)cc2s1	5.9	-3.9	0.3	-4.3	-1.5
CCCCCOC(=O)C1=C(C)NC(=O)NC1c1ccccc1 (configuration not stated)	3.2	-4.2	-0.5	-35.9*	-3.6
Cc1ccc(NC(=O)CSc2nc(-c3cccs3)nc3cc(=O)[nH]n23)cc1	0.7	2.5	0.0	-10.8	15.8
COC(=O)c1cc(S(=O)(=O)NCc2cccc(OC)c2)cn1C	3.5	-3.7	0.0	-18.9	9.6
COc1ccc(C(CC(=O)N2CCOCC2)c2c(OC)cc(OC)c3c(-c4ccccc4)cc(=O)oc23)cc1 (configuration not stated)	4.5	-8.9	0.1	-41.5*	0.4
CC(=O)Nc1cc(C(=O)NCc2ccc(F)cc2)ccc1S(=O)(=O)c1ccc(C)cc1	-4.1	0.7	-1.0	-67.2*	1.3
CC(C)N(c1nnc(N)s1)C(C)C	-0.7	-6.2	-0.1	-31.2*	6.4
O=C(NCc1cccc(F)c1)c1ccc(NC(=O)c2nsc3ccccc23)cc1	7.7	0.9	0.3	-1.3	-3.4
COc1ccc(NC(=S)N(CCc2ccc(OC)c(OC)c2)Cc2ccccn2)cc1	1.6	0.8	-0.4	-5.7	-18.0
COc1ccccc1OCCCCn1c(C(C)O)nc2ccccc21 (configuration not stated)	0.7	-6.8	-0.1	-1.7	-8.3
COc1cc(C2C(C(=O)Nc3ccccc3C)=C(C)Nc3nc(SCc4cc(C)ccc4C)nn32)ccc1O (configuration not stated)	0.7	1.6	-0.6	2.3	7.4
O=C(NCc1ccc(F)cc1)C(=O)NCC(c1ccc2c(c1)OCO2)N1CCOCC1 (configuration not stated)	0.2	0.6	0.2	3.9	5.2
C(=N\n1cnnc1)/c1nc2ccccc2[nH]1	-0.6	-12.2	0.5	-34.1*	-23.3
